The source of these data is PubChem BioAssay (EPA / NIEHS).

Records with an inconclusive call do not appear. Active and inactive are the calls of the source. How the source made its calls, unless noted: active means hit-call score of the fitted dose curve at least 0.9, where 1 is the maximum; inconclusive means response in the unintended direction; inactive means score below 0.9.

Read-out in assay [1]: ABC Transporter (ABCB11), ABCB11 (gene 8647)
Briefly: CLD_ABCB11_24hr: CellzDirect (CLD) Gene Expression Assay for ABC Transporter (ABCB11) at 24 hours (AID 2283674; active means hit-call score of the fitted dose curve at least 0.9, where 1 is the maximum; inactive means score below 0.9). The method in brief:
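ABCB11 transcript was quantified by qNPA chemiluminescence in cultured human liver hepatocytes 24 hours after dosing. Fresh dosing solutions were applied on consecutive days, against a 0.2% DMSO vehicle. Cytotoxicity was noted by phase-contrast morphology.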

Read-out in assay [2]: ABC Transporter (ABCB11), ABCB11 (gene 8647)
Briefly: CLD_ABCB11_6hr: CellzDirect (CLD) Gene Expression Assay for ABC Transporter (ABCB11) at 6 hours (AID 2283675).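 Further: hits raise ABCB11 mRNA level so AC50 marks induction.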 The essentials:
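Read-out was ABCB11 mRNA gain of signal by quantitative nuclease protection assay, relative to 0.2% DMSO vehicle, 6 h post-dose. Cells were primary human hepatocytes from two donors, treated across multiple concentrations; phase-contrast cytotoxicity noted yes/no.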

Read-out in assay [3]: Cytochrome P450 2B6 (Homo sapiens) (UniProt P20813)
The assay is described as follows: CLD_CYP2B6_6hr: CellzDirect (CLD) Gene Expression Assay for xenobiotic metabolism (CYP2B6) at 6 hours (AID 2283677).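 Further: actives raise CYP2B6 transcript above DMSO baseline so AC50 marks an inducer.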 The essentials: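 CYP2B6 transcript levels, read by chemiluminescent qNPA, were fitted for increase versus DMSO baseline; cultured human liver hepatocytes from two donor preparations were harvested 6 h after exposure to test chemicals at multiple concentrations.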

Read-out in assay [4]: Cytochrome P450 2C19 (Homo sapiens) (UniProt P33261)
Briefly: CLD_CYP2C19_6hr: CellzDirect (CLD) Gene Expression Assay for xenobiotic metabolism (CYP2C19) at 6 hours (AID 2283678). The method in brief:
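CYP2C19 transcript induction was quantified by quantitative nuclease protection assay with chemiluminescent read-out, 6 h after dosing. Cells were primary human hepatocytes from two donor preparations, given fresh dosing solutions daily in 0.2% DMSO vehicle. Activity was relative to DMSO.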

Assay [5] can be described thus: CCTE_Padilla_ZF_144hpf_TERATOSCORE: (Legacy) CCTE's 144 Hour Post-fertilization zebrafish Assay Teratoscore, Padilla Lab (AID 2283679; active means hit-call score of the fitted dose curve at least 0.9, where 1 is the maximum; inactive means score below 0.9;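 on AC50: zebrafish embryos with chorions exposed by immersion from 6-8 hpf to 5 dpf with daily renewal; teratogenicity score from eye scoring of death hatching and malformations at 144 hpf; higher score means more developmental defects relative to DMSO baseline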). The essentials:
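Larvae scored by eye at 144 hpf for death, hatching and malformations after a day in clean Hanks'. Before that, daily-renewed exposure at 80 uM (0.4% DMSO, 26C) from roughly 6-8 hpf through 5 dpf, 4 embryos per chemical.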

Read-out in assay [6]: Glyceraldehyde-3-phosphate dehydrogenase (Homo sapiens) (UniProt P04406)
The assay is described as follows: CLD_GAPDH_6hr: CellzDirect (CLD) Gene Expression Assay for Baseline Control (Glyceraldehyde 3-phosphate dehydrogenase) at 6 hours (AID 2283681).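 Further: active means increased signal relative to DMSO vehicle.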 The essentials: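 GAPDH baseline-control readout from qNPA (S1 nuclease digestion, probe hybridization, chemiluminescence) in lysates of cultured human hepatocytes harvested 6 h post-dosing. Chemicals tested at multiple concentrations versus 0.2% DMSO vehicle; microscopy-based cytotoxicity flagged yes/no.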

Read-out in assay [7]: Cytochrome P450 2B6 (Homo sapiens) (UniProt P20813)
Briefly: CLD_CYP2B6_24hr: CellzDirect (CLD) Gene Expression Assay for xenobiotic metabolism (CYP2B6) at 24 hours (AID 2283686). The essentials:
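qNPA chemiluminescent measurement of mRNA at 24 hours in human primary hepatocyte cultures from two donor preparations, with daily fresh dosing and 0.2% DMSO vehicle as baseline. Morphology-based cytotoxicity flagged yes/no.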

Read-out in assay [8]: glucuronosyltransferase (UGT1A1), UGT1A1 (gene 54658)
The assay is described as follows: CLD_UGT1A1_24hr: CellzDirect (CLD) Gene Expression Assay for glucuronosyltransferase (UGT1A1) at 24 hours (AID 2283696). The essentials:
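UGT1A1 transcript induction was measured by quantitative nuclease protection assay (chemiluminescence) in human hepatocyte cultures 24 h after daily fresh dosing, with 0.2% DMSO as vehicle and baseline.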

Read-out in assay [9]: ABC Transporter (ABCB11), ABCB11 (gene 8647)
Briefly: CLD_ABCB11_48hr: CellzDirect (CLD) Gene Expression Assay for ABC Transporter (ABCB11) at 48 hours (AID 2283697). The method in brief:
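Induction of ABCB11 mRNA relative to 0.2% DMSO, measured at 48 h by qNPA chemiluminescence. Cultured human hepatocytes (two donors) received fresh dosing solutions at several concentrations on two consecutive days.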

Read-out in assay [10]: Cytochrome P450 2B6 (Homo sapiens) (UniProt P20813)
The assay is described as follows: CLD_CYP2B6_48hr: CellzDirect (CLD) Gene Expression Assay for xenobiotic metabolism (CYP2B6) at 48 hours (AID 2283699).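 Further: actives raise transcript level above DMSO so potency reflects induction.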 The essentials:
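CYP2B6 transcript induction, read by quantitative nuclease protection (S1 digestion, chemiluminescent detection) 48 h after dosing, is fitted upward against 0.2% DMSO. Cultured human liver primary cells, two donor preparations, received fresh chemical daily over multiple concentrations.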

Read-out in assay [11]: xenobiotic metabolism (CYP1A2), CYP1A2 (gene 1544)
The assay is described as follows: CLD_CYP1A2_48hr: CellzDirect (CLD) Gene Expression Assay for xenobiotic metabolism (CYP1A2) at 48 hours (AID 2283703). The essentials:
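Cytotoxicity was flagged yes/no from morphology, while CYP1A2 transcript induction was detected by qNPA chemiluminescence after a 48-hour exposure. Human primary hepatocyte cultures from separate donors received fresh dosing solutions daily over two days, with 0.2% DMSO as vehicle and baseline.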

Read-out in assay [12]: xenobiotic metabolism (CYP1A1), CYP1A1 (gene 1543)
The assay is described as follows: CLD_CYP1A1_48hr: CellzDirect (CLD) Gene Expression Assay for xenobiotic metabolism (CYP1A1) at 48 hours (AID 2283705). The essentials:
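CYP1A1 transcript measured by quantitative nuclease protection (chemiluminescent) 48 h after two daily treatments of human hepatocyte cultures, versus 0.2% DMSO. Morphology-based cytotoxicity flags accompany data; two donor preparations used.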

Read-out in assay [13]: Glyceraldehyde-3-phosphate dehydrogenase (Homo sapiens) (UniProt P04406)
Briefly: CLD_GAPDH_48hr: CellzDirect (CLD) Gene Expression Assay for Baseline Control (Glyceraldehyde 3-phosphate dehydrogenase) at 48 hours (AID 2283706).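 Further: active means higher GAPDH mRNA than DMSO vehicle.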 The essentials: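 GAPDH baseline-control readout: qNPA chemiluminescent mRNA quantitation in human liver primary cells 48 h after daily dosing on two consecutive days, vehicle 0.2% DMSO; gain of signal fitted against DMSO, cytotoxicity flagged by phase-contrast morphology.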

Assay [14] in a line: CLD_ACTIN_6hr: CellzDirect (CLD) Gene Expression Assay for Baseline Control (Actin) at 6 hours (AID 2283676).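 Further: active means increased actin mRNA relative to DMSO vehicle.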 The method in brief: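 Baseline actin transcript level measured by qNPA (S1 nuclease protection, chemiluminescence) in human hepatocyte cultures 6 h after chemical exposure; 0.2% DMSO vehicle as reference, cytotoxicity noted from morphology.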
Read-out in assay [15]: Broad substrate specificity ATP-binding cassette transporter ABCG2 (Homo sapiens) (UniProt Q9UNQ0)
Briefly: CLD_ABCG2_48hr: CellzDirect (CLD) Gene Expression Assay for ABC Transporter (ABCG2) at 48 hours (AID 2283704).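 On AC50: potency for induction of ABCG2 mRNA above the DMSO baseline.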 The method in brief: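 ABCG2 transcript measured at 48 h by quantitative nuclease protection (chemiluminescent) and fitted for increase relative to 0.2% DMSO. Hepatocyte cultures from separate donors got fresh compound daily over two days; morphology annotated cytotoxicity.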

Read-out in assay [16]: Cytochrome P450 3A4 (Homo sapiens) (UniProt P08684)
The assay is described as follows: CLD_CYP3A4_48hr: CellzDirect (CLD) Gene Expression Assay for xenobiotic metabolism (CYP3A4) at 48 hours (AID 2283698). The method in brief:
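CYP3A4 induction read by qNPA chemiluminescence after 48 h, with fresh dosing solutions on consecutive days, in cultured human hepatocytes (two donors). Vehicle 0.2% DMSO as baseline; microscopy-based cytotoxicity annotated yes/no alongside data.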

Read-out in assay [17]: ABC Transporter (ABCB1), ABCB1 (gene 5243)
The assay is described as follows: CLD_ABCB1_24hr: CellzDirect (CLD) Gene Expression Assay for ABC Transporter (ABCB1) at 24 hours (AID 2283684). The method in brief:
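ABCB1 mRNA induction versus 0.2% DMSO vehicle was read by qNPA chemiluminescence at 24 h. Cultured human hepatocytes from two donor preparations received daily fresh dosing, and phase-contrast cytotoxicity calls were annotated alongside the data.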

Read-out in assay [18]: organic anion transporter (SLCO1B1), SLCO1B1 (gene 10599)
Briefly: CLD_SLCO1B1_48hr: CellzDirect (CLD) Gene Expression Assay for organic anion transporter (SLCO1B1) at 48 hours (AID 2283707). The method in brief:
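SLCO1B1 transcript quantified by qNPA with chemiluminescent readout after 48 h of once-daily chemical exposure. Cultured human primary hepatocytes came from two donors, with 0.2% DMSO vehicle; positive-direction fitting against DMSO, cytotoxicity flagged by morphology.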

For orientation: AC50 means the concentration giving half of the maximal activity seen.

Sequence of Cytochrome P450 2C19 (Homo sapiens) (P33261 whole entry, looked up): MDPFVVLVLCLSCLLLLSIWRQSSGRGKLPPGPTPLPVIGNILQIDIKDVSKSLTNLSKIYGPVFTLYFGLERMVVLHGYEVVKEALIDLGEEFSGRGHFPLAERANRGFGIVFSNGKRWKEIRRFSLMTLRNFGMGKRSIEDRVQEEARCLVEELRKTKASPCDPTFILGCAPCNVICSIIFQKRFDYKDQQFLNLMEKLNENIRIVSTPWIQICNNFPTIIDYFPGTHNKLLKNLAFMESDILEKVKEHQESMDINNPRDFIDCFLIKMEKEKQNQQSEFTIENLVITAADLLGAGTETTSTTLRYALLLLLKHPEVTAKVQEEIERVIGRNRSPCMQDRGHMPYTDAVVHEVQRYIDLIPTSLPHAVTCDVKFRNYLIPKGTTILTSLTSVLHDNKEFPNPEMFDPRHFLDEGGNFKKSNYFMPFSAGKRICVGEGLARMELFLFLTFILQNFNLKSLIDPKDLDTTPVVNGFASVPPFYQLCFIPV
Sequence of Cytochrome P450 3A4 (Homo sapiens) (P08684 whole entry, looked up): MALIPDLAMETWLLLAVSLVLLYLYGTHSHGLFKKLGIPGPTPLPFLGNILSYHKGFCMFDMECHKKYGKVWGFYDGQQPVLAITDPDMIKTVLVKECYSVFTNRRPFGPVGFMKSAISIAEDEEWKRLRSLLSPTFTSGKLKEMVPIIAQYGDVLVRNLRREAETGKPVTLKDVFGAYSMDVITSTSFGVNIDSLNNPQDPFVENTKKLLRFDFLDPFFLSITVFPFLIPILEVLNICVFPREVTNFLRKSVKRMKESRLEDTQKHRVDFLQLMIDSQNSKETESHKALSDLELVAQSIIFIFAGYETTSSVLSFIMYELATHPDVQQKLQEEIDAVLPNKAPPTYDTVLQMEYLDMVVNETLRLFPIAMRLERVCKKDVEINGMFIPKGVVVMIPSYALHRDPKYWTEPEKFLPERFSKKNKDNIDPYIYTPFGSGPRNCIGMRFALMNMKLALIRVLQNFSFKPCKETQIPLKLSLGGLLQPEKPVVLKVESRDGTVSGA
Sequence of Glyceraldehyde-3-phosphate dehydrogenase (Homo sapiens) (P04406 whole entry, looked up): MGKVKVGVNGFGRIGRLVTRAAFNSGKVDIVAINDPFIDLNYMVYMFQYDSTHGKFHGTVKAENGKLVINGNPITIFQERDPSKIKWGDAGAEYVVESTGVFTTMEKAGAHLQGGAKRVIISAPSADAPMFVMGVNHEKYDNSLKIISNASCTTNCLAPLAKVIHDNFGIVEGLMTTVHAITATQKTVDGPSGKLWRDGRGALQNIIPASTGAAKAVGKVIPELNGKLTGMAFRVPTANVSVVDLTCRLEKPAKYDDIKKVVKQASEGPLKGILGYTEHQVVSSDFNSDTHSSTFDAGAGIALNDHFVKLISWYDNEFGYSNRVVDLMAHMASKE
Sequence of Broad substrate specificity ATP-binding cassette transporter ABCG2 (Homo sapiens) (Q9UNQ0 whole entry, looked up): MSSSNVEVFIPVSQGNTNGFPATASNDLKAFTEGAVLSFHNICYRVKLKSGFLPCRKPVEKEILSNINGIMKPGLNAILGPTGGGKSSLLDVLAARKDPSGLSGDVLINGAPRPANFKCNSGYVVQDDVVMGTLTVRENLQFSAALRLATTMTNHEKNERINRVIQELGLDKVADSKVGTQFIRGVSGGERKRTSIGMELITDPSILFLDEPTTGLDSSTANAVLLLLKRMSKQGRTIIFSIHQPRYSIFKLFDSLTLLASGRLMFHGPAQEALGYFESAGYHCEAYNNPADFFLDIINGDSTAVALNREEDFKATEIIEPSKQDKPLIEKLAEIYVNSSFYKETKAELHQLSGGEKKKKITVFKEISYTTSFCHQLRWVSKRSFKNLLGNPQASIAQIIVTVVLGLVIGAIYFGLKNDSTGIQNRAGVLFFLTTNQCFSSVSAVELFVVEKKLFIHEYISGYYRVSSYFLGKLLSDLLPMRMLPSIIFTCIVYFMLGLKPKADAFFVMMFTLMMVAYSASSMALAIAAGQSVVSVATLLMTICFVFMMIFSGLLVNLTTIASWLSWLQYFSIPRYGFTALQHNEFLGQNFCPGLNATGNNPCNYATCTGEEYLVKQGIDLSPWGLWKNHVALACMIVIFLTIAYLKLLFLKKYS

With `COC(=O)c1ccccc1S(=O)(=O)NC(=O)N(C)c1nc(C)nc(OC)n1`, the call in assay [1], in assay [2], in assay [3], in assay [4], in assay [5] and in [6] was inactive. The call in assay [7], in assay [8], in [9], in assay [10], in assay [11] and in assay [12] was inactive. Also, the call in [13] was inactive.

For `CC[C@H](C)[C@H]1O[C@]2(C=C[C@@H]1C)C[C@@H]1C[C@@H](C/C=C(\C)[C@@H](O[C@H]3C[C@H](OC)[C@@H](O[C@H]4C[C@H](OC)[C@@H](O)[C@H](C)O4)[C@H](C)O3)[C@@H](C)/C=C/C=C3\CO[C@@H]4[C@H](O)C(C)=C[C@@H](C(=O)O1)[C@]34O)O2` (tested in a mixture with another compound), the AC50 in assay [1] is 0.467 µM (active); in assay [2], 0.332 µM (active); in assay [5], 0.0449 µM (active); in assay [7] it was 3.97 µM (active); in assay [9] it was 0.206 µM (active); in [15], 3.14 µM (active). Further, the outcome in assay [14], in [3], in assay [6], in assay [12] and in assay [13] was inactive.

For `COC(=O)c1ccccc1S(=O)(=O)NC(=O)Nc1nc(C)nc(OC)n1`, the result in [1], in assay [2], in assay [14], in assay [3], in assay [4] and in assay [5] was inactive. The compound was called inactive in [6], in assay [7], in assay [8], in [16], in assay [11] and in assay [15]. The call in assay [13] was inactive.

Consider `OCCOc1ccccc1`, for which the outcome in assay [1], in [2], in assay [14], in [3], in assay [4] and in assay [5] was inactive. The call in assay [6], in assay [17], in [7], in assay [8], in assay [10] and in [11] was inactive.

Regarding `N#Cc1c(Cl)c(Cl)c(Cl)c(C#N)c1Cl`, the result in [1], in assay [4], in assay [7], in assay [9], in [11] and in assay [15] was inactive. In addition, the compound was classed as inactive in [12] and in [13]. Further, the AC50 in assay [2] was 20 µM (active); in assay [3], 20 µM (active); in assay [5], 0.187 µM (active); in [16], 0.000914 µM (active); in assay [10] it was 0.000962 µM (active).

For `O=C(NC(=O)c1c(F)cccc1F)Nc1ccc(OC(F)(F)C(F)OC(F)(F)F)c(Cl)c1` (centres undefined), the outcome in assay [1], in [2], in assay [14], in [3], in assay [4] and in assay [5] was inactive. Also, the call in assay [7], in assay [8], in assay [9], in assay [16], in assay [10] and in assay [11] was inactive. The compound was classed as inactive in assay [15], in assay [13] and in assay [18].

Turning to `O=C1c2ccccc2C(=O)N1SC(Cl)(Cl)Cl`, the outcome in assay [1], in [2], in [4], in [6], in [8] and in assay [9] was inactive. For the same compound, the outcome in [15], in assay [13] and in [18] was inactive. Besides, the half-maximal activity concentration (AC50) in assay [5] was 19.3 µM (active).

Take `COP(=S)(OC)Oc1ccc([N+](=O)[O-])cc1`: the outcome in assay [1], in assay [8], in assay [9], in assay [15] and in assay [18] was inactive. For the same compound, the AC50 is 0.916 µM (active) in [3]; 16.1 µM (active) in assay [5]; 5.28 µM (active) in assay [7]; 8.47 µM (active) in assay [16]; 7.55 µM (active) in [10]; 5.33 µM (active) in assay [11]. Moreover, the AC50 in assay [12] is 12.2 µM (active).
